Source: PubChem BioAssay (The Scripps Research Institute Molecular Screening Center)
ssDAF-12 act = activates DAF-12 receptor from parasite S. stercoralis; HEK293 ssDAF-12/GRIP1 lit1-tk-luc reporter, luminescence; % of 3 µM dafachronic acid response; activation, % at 6.8 µM; hit rate 1% among 370,000;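 active = activation above the mean over all tested compounds plus 3 SD, cut at about 0.9% in these data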
hgDAF-12 ag = hgDAF-12 agonism, primary luciferase screen; AID 687014; HEK293 GAL4-hgDAF12 UAS-luciferase reporter, agonist luminescence; normalized to butyrate control; activation, % at 6.8 µM; hit rate 1.8% among 370,000;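 active = activation above a cutoff set at the mean of all screened compounds plus 3 SD, cut at about 10% in these data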
hcDAF-12 act = activates DAF-12 receptor from parasite H. contortus; hit rate 1.4% among 370,000; HEK293 hcDAF-12 lit1-tk-luc reporter, luminescence; 0% DMSO, 100% Δ7-dafachronic acid; AID 652067; activation, % at 6.8 µM;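 active = activation above the mean of all tested compounds plus 3 SD, cut at about 5.5% in these data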
DAX1 inh-1 = inhibitors of human orphan nuclear receptor DAX1 (NR0B1); P51843; HEK293 Gal4-DAX1 luciferase reporter, luminescence; inhibition, % at 6.75 µM; hit rate 0.99% among 340,000;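 active = inhibition above the mean over all tested compounds plus 3 SD, cut at about 4.2% in these data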;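 also: inhibition shows as a rise in luminescence from relieved DAX1 repression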
Target sequence (P51843 207-470 limits assumed): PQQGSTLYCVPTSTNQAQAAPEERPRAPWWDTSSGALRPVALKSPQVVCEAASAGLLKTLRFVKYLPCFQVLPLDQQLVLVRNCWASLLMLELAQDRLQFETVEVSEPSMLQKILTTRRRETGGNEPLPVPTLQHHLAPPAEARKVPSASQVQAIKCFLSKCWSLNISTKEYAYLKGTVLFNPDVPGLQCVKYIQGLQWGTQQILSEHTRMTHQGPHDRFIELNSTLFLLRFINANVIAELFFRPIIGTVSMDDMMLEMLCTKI
DAX1 inh-2 = blocks DAX1 repression of SF-1 activated StAR promoter. hit rate 1.1% among 370,000. inhibition, % at 6.8 µM. HEK293T StAR-luciferase reporter, SF-1/DAX-1 repression relief;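 active = inhibition above the mean over all tested compounds plus 3 SD, cut at about 3.6% in these data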;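 also: higher inhibition means more luminescence from relief of DAX-1 repression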
DAX1 conf = NR0B1 (human) inhibition, confirmation. shares compounds with DAX1 inh-2. HEK293T StAR-promoter luciferase reporter, SF-1/DAX-1 repression. inhibition, % at 6.8 µM. hit rate 87% among 2,400. AID 652134;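 active = inhibition above the average of every tested compound plus 3 SD, cut at about 3.8% in these data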;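 also: active compounds raise luminescence by relieving repression of the StAR reporter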
SF1 AF2mut Luc = counter-screen for DAX1 inhibitors: nonselective inhibitors with SF-1 AF2 mutant. hit rate 78% among 2,400. shares compounds with DAX1 inh-2. HEK293 StAR-luciferase, luminescence. inhibition, % at 6.8 µM. AID 652136;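 active = inhibition above the mean of all tested compounds plus 3 SD, cut at about 3% in these data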
LXRb hcDAF ctr = activates human LXR-beta, counter-screen for hcDAF-12 agonists. shares compounds with hcDAF-12 act. HEK293 Gal4-LXR tk-luc reporter, luminescence, 24 h; normalized: DMSO 0%, positive control 100%. activation, % at 6.8 µM. 3,400 tested, under 10 active. AID 743027;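 active = mean percent activation of the reporter above a cutoff set as the average over tested compounds plus their standard deviation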
Target sequence (P55055 whole entry, looked up, the tested form may be a part): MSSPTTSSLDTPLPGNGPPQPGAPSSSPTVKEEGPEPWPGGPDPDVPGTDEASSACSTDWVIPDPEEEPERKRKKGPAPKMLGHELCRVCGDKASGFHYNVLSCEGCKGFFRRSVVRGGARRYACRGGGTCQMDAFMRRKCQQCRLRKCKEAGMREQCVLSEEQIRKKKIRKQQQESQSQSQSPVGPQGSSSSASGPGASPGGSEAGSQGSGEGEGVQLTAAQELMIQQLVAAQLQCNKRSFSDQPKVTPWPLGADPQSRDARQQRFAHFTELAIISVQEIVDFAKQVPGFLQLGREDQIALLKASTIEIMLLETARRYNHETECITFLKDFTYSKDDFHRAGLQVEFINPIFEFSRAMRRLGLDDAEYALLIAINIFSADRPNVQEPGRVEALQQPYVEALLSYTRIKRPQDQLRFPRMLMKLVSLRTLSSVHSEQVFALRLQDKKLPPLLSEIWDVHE
hcDAF12 conf = hcDAF-12 agonism, confirmation assay. shares compounds with hcDAF-12 act. HEK293 hcDAF-12 lit1-tk-luc reporter, luminescence; % of Δ7-dafachronic acid response. activation, % at 6.8 µM. hit rate 61% among 3,400;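 active = mean activation across triplicate tests above the threshold derived from the earlier primary screen, cut at about 5.5% in these data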
hgDAF12 conf = confirmation of H. glycines DAF-12 agonists; shares compounds with hgDAF-12 ag; activation, % at 6.8 µM; hit rate 80% among 3,300; HEK293 GAL4-hgDAF12 luciferase reporter, agonist mode; percent of butyrate response;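 active = mean activation over triplicate wells above the hit cutoff derived from the earlier primary screen, cut at about 11% in these data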
LXR ag 2 = LXR-beta agonism as DAF-12 counter-screen. AID 743051. shares compounds with hgDAF-12 ag. 3,300 tested, under 10 active. HEK293 Gal4-LXR luciferase reporter, 24 h. activation, % at 6.8 µM;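 active = mean activation of the triplicate above a set limit carried over from the primary screen, none filed active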
Of the large screens only hits and unclear results are named; the others gave an inactive call (follow-up assays come after a bar, where shown). Shown are actives, neighbours in structure and some others; about 4.1% of the full set was active somewhere.

Cc1ccc2nc(-c3ccc(F)cc3)c(CC3CCCCC3)n2c1	ssDAF-12 act 1.5, hgDAF-12 ag 13.9, hcDAF-12 act 9.7, DAX1 inh-2 6.6 (no result: DAX1 inh-1) | DAX1 conf inactive | SF1 AF2mut Luc 5.0 | LXRb hcDAF ctr inactive | hcDAF12 conf inactive | hgDAF12 conf inactive | LXR ag 2 inactive
CC(=O)CSc1nc2cc3c(cc2cc1C#N)OCCO3	hgDAF-12 ag 27, hcDAF-12 act 12, DAX1 inh-2 7.9 | DAX1 conf 14 | SF1 AF2mut Luc 4.9 | LXRb hcDAF ctr inactive | hcDAF12 conf 10 | hgDAF12 conf 19 | LXR ag 2 inactive
O=C1Nc2ccccc2N(C(=O)c2ccc3ccccc3c2)C1c1nc2ccccc2[nH]1 (stereo not drawn)	ssDAF-12 act 1.8, hgDAF-12 ag 27, hcDAF-12 act 6.7, DAX1 inh-2 13 (no result: DAX1 inh-1) | DAX1 conf inactive | SF1 AF2mut Luc 2.9 | LXRb hcDAF ctr inactive | hcDAF12 conf inactive | hgDAF12 conf inactive | LXR ag 2 inactive
O=C(Nc1nc2ccc(Cl)cc2s1)c1cccc(N2C(=O)CCC2=O)c1	hgDAF-12 ag 13.6, DAX1 inh-2 5.0 | DAX1 conf 7.6 | SF1 AF2mut Luc 4.1 | hgDAF12 conf inactive | LXR ag 2 inactive
Cc1c(NC(=O)c2ccc(-c3ccccc3)cc2)cccc1C(=O)O	hgDAF-12 ag 27.3, hcDAF-12 act 10.6, DAX1 inh-2 6.6 | DAX1 conf 15.1 | SF1 AF2mut Luc 7.7 | LXRb hcDAF ctr inactive | hcDAF12 conf 12.9
COC(=O)CSc1nc2ccc(C)cc2cc1C#N	ssDAF-12 act 1.4, hgDAF-12 ag 26, hcDAF-12 act 7.2, DAX1 inh-1 5.9, DAX1 inh-2 8.8 | DAX1 conf 19 | SF1 AF2mut Luc 11 | LXRb hcDAF ctr inactive | hcDAF12 conf inactive | hgDAF12 conf 20 | LXR ag 2 inactive
O=C1CC(c2ccc3c(c2)OCO3)Sc2nc3ccccc3n21 (stereo not drawn)	none
CC1CCN(c2ccc(NC(=O)c3ccc(Br)o3)cc2)CC1	hgDAF-12 ag 19.9, DAX1 inh-2 13.7 | DAX1 conf 11.3 | SF1 AF2mut Luc 9.6 | hgDAF12 conf 17.9 | LXR ag 2 inactive
C/C(=N\NC(=O)c1ccoc1C)c1ccc(Cl)s1	none
Cc1ccc(C(=O)Nc2ccc3c(c2)nc2n3CCSC2)cc1	hcDAF-12 act 7.0, DAX1 inh-2 4.6 | DAX1 conf 13 | SF1 AF2mut Luc 7.5 | LXRb hcDAF ctr inactive | hcDAF12 conf inactive
CO[C@H]1CN(C)C(=O)c2ccc(NC(=O)c3ccc4c(c3)OCO4)cc2OC[C@H](C)N(CC2CC2)C[C@@H]1C	none (no result: DAX1 inh-1)
COc1cc2ccccc2cc1C(=O)NCC(c1cccs1)N(C)C (stereo not drawn)	hgDAF-12 ag 15, hcDAF-12 act 6.4, DAX1 inh-2 10 | DAX1 conf 12 | SF1 AF2mut Luc 7.1 | hgDAF12 conf 16 | LXR ag 2 inactive
COCCNC(=O)C1(C)CCCN(C(=O)c2ccccc2F)C1 (stereo not drawn)	none (no result: DAX1 inh-1)
COc1cc2c(c(OC)c1)[C@H](/C=C/c1ccccc1)[C@@H]([C@H](O)CO)OC2	none (no result: DAX1 inh-1)
CCN(C)C1CN(Cc2cn(Cc3ccc(Cl)cc3)nn2)S(=O)(=O)C1 (stereo not drawn)	none (no result: DAX1 inh-1)
O=C(NC(=S)Nc1ccc2c(c1)OCCO2)c1ccccc1F	hgDAF-12 ag 18.7, DAX1 inh-2 7.6 | DAX1 conf 12.2 | SF1 AF2mut Luc 7.0 | hgDAF12 conf 18.3 | LXR ag 2 inactive
O=C1c2ccccc2-c2ccc(P(=O)(O)O)cc21	none (no result: DAX1 inh-1, DAX1 inh-2)
CCCCNC(=S)Nc1ccc(-c2nc3ccc(C)cc3s2)cc1	hgDAF-12 ag 20, hcDAF-12 act 10, DAX1 inh-2 7.1 | DAX1 conf 13 | SF1 AF2mut Luc 9.0 | LXRb hcDAF ctr inactive | hcDAF12 conf inactive | hgDAF12 conf 20 | LXR ag 2 inactive
Cn1cccc1C(=O)OCC(=O)c1c[nH]c2ccccc12	hgDAF-12 ag 14, hcDAF-12 act 11, DAX1 inh-2 4.7 | DAX1 conf 16 | SF1 AF2mut Luc 8.1 | LXRb hcDAF ctr inactive | hcDAF12 conf 6.3 | hgDAF12 conf 14 | LXR ag 2 inactive
Cc1ccnc(N2C(=O)c3ccccc3C2O)c1 (stereo not drawn)	hgDAF-12 ag 16.2, hcDAF-12 act 6.7, DAX1 inh-2 7.1 | DAX1 conf 11.0 | SF1 AF2mut Luc 7.4 | LXRb hcDAF ctr inactive | hcDAF12 conf inactive | hgDAF12 conf 16.5 | LXR ag 2 inactive
COc1nc(NCCO)nc(Nc2ccc([N+](=O)[O-])cc2)n1	none
CC1(C)CC(=O)C=C(c2n[nH]nc2C2=CCCCC2)C1	none
COc1ccc(-c2nnc(SCC(=O)Nc3ccc(Oc4ccccc4)cc3)n2Cc2ccco2)cc1	none (no result: DAX1 inh-1)
O=C(CNS(=O)(=O)c1ccc(Br)cc1Cl)OCC(=O)N1CCCC1=O	none
N#CCC[C@H]1CC[C@]2(CCCN(Cc3cccc4ccccc34)C2)O1	none (no result: DAX1 inh-1)
CNC(=O)c1sc2nc(-c3ccc(OC)cc3)cn2c1C	hgDAF-12 ag 15.8, hcDAF-12 act 9.1, DAX1 inh-2 5.7 | DAX1 conf 10.7 | SF1 AF2mut Luc 7.0 | LXRb hcDAF ctr inactive | hcDAF12 conf inactive | hgDAF12 conf 13.4 | LXR ag 2 inactive
Cc1ccc(C(=O)c2sc3nsc(C)c3c2N)cc1	ssDAF-12 act 1.1, hgDAF-12 ag 13, hcDAF-12 act 7.2, DAX1 inh-2 5.0 | DAX1 conf 14 | SF1 AF2mut Luc 5.4 | LXRb hcDAF ctr inactive | hcDAF12 conf 8.7
CCC(C(=O)NC1CCCC1)n1c(-c2ccnc3ccccc23)nc2ccccc21 (stereo not drawn)	none (no result: DAX1 inh-1)
CC(=O)CC[C@@H]1CC[C@]2(CCCN(S(=O)(=O)C3CCCCC3)C2)O1	none (no result: DAX1 inh-1)
CC(C)(C)c1ccc(-c2csc(N3CCC(C(N)=O)CC3)n2)cc1	none (no result: DAX1 inh-1, DAX1 inh-2)
CC(=O)Nc1ccc2c(c1)nc1n2CCSC1	none
CCCCNC(=O)C[C@H]1C[C@@]2(C(=O)OC)C(=C[C@H](C(C)C)O[C@@H]2C2CC2)N(CCc2ccc(OC)c(OC)c2)C1=O	none (no result: DAX1 inh-1)
CCOc1ccc(C(=O)N/N=C/c2ccc(SC)cc2)cc1	none
COC(=O)[C@]12C[C@H](CC(=O)N3CCCC3)C(=O)N(Cc3cccc4ccccc34)C1=C[C@H](COCc1ccccc1)O[C@@H]2C	none (no result: DAX1 inh-1)
CCCc1cc(=O)[nH]c(SC/C=C/c2ccccc2)n1	none (no result: DAX1 inh-1)
COc1ccc(NC(=O)C(NC(=O)Cc2cccs2)c2ccccc2)cc1 (stereo not drawn)	none
O=C(NC(=S)Nc1ccc2c(c1)OCCO2)c1ccccc1	hgDAF-12 ag 14.4, DAX1 inh-2 4.7 | DAX1 conf 15.8 | SF1 AF2mut Luc 8.7 | hgDAF12 conf 20.6 | LXR ag 2 inactive
O=C(Nc1n[nH]c(=S)s1)c1ccc2ccccc2c1	hgDAF-12 ag 13.8, DAX1 inh-2 16.1 | DAX1 conf 13.2 | SF1 AF2mut Luc 6.3 | hgDAF12 conf 13.3 | LXR ag 2 inactive
Cc1ccc(NC(=O)c2cc(C)nc3ccccc23)cc1	none
